# PubChem BioAssay (NCATS)
# Results filed as inconclusive are left out. Activity calls are given as the source filed them. The call rests on the fitted dose curve; in most records, active means well fitted inhibition curve with a large enough effect; inconclusive means small, poorly fitted or top-dose-only effect; inactive means flat fitted curve, though single readings scatter.
# Legend:
# Assay in all cases: Cytotoxic Profiling of Annotated Libraries Using Quantitative High-Throughput Screening (AID 1296008); further: nearly all actives have a fitted effect of over 60% in size
# Details in all cases: Five cell lines viability, CellTiter-Glo ATP luminescence, 48-72 h; max response: active compounds read low
# HEK293 = test system: HEK293
# Method in brief: (§1)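 Compounds were pin-transferred onto cells and incubated 48 or 72 hr at 37 degree Celsius, 95% humidity. CellTiter-Glo was added, plates sat 10 min at room temperature, then ATP-coupled luminescence was imaged as the viability read-out.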
# HaCat = test system: HaCat
# Method in brief: as §1
# KB-3-1 = test system: KB-3-1
# Method in brief: as §1
# NIH3T3 = test system: NIH3T3
# Method in brief: as §1
# On the % scale 0 is the no-effect control and ±100 the full control effect; potency means the concentration at half of the fitted maximal effect.
smiles,measurement,setting,value
CCOc1ccc2nc(SCCN3CCOCC3)[nH]c2c1,max response,HEK293,-19.2% (inactive)
same,max response,HaCat,4.78% (inactive)
same,max response,KB-3-1,-9.7% (inactive)
same,max response,NIH3T3,0.835% (inactive)
CC(C)(C)NC(=O)[C@@H](c1cccnc1)N(C(=O)c1ccco1)c1ccc(C(C)(C)C)cc1,max response,HEK293,-16.3% (inactive)
same,max response,HaCat,-16.4% (inactive)
same,outcome,KB-3-1,inactive
same,max response,NIH3T3,4.2% (inactive)
Nc1nc2c(c(N3CCNCC3)n1)CCC1=C2[C@@H]2CCCC[C@@H]2O1,Potency,HEK293,18.4 µM (active)
same,outcome,HaCat,inactive
same,max response,KB-3-1,-5.74% (inactive)
same,max response,NIH3T3,-4.38% (inactive)
NCCCNc1ccc(Nc2nccc(Nc3cc(C4CC4)[nH]n3)n2)cc1,Potency,HEK293,1.03 µM (active)
same,Potency,HaCat,4.61 µM (active)
same,Potency,KB-3-1,820 nM (active)
same,Potency,NIH3T3,5.8 µM (active)
O=C(/C=C/c1ccc(O)cc1)N[C@@H](Cc1ccc(O)cc1)C(=O)O,max response,HEK293,-7.32% (inactive)
same,max response,HaCat,1.92% (inactive)
same,max response,KB-3-1,-2.01% (inactive)
same,max response,NIH3T3,1.16% (inactive)
CC(C)c1cc(CNc2nc(Nc3cc(C4CC4)[nH]n3)cc(N3CCN(C)CC3)n2)on1,Potency,HEK293,1.3 µM (active)
same,Potency,HaCat,2.31 µM (active)
same,Potency,KB-3-1,146 nM (active)
same,Potency,NIH3T3,0.461 µM (active)
C/C=C/C(O)C1OC(=O)CC1Nc1ccc(C(=O)O)cc1 (stereo not given),max response,HEK293,4.45% (inactive)
same,max response,HaCat,-8.27% (inactive)
same,max response,KB-3-1,8.51% (inactive)
same,max response,NIH3T3,1.46% (inactive)
CC1C(OC(=O)c2ccccc2)C(O)C2C(C(=O)O)=COC(OC3OC(CO)C(O)C(O)C3O)C12 (stereo not given),max response,HEK293,-0.0764% (inactive)
same,max response,HaCat,-2.92% (inactive)
same,outcome,KB-3-1,inactive
same,max response,NIH3T3,4.34% (inactive)
CC1(C)CC2C(C1)C(C)(O)C13CC1(COC3=O)C2O (stereo not given),max response,HEK293,-10.5% (inactive)
same,max response,HaCat,-11.6% (inactive)
same,max response,KB-3-1,-11% (inactive)
same,max response,NIH3T3,-6.54% (inactive)
C[C@@H]1CCC/C=C/[C@H]2CC(=O)C[C@@H]2[C@@H](O)/C=C/C(=O)O1,max response,HEK293,-12% (inactive)
same,max response,HaCat,-12.2% (inactive)
same,max response,KB-3-1,8.18% (inactive)
same,max response,NIH3T3,-2.1% (inactive)
C=C[C@@H]1[C@H](O[C@@H]2O[C@H](CO)[C@@H](O)[C@H](O)[C@H]2O)OC=C(C(=O)O)[C@H]1CCOC(=O)/C=C/c1ccc(O)c(O)c1,max response,HEK293,4.3% (inactive)
same,max response,HaCat,-20.8% (inactive)
same,outcome,KB-3-1,inactive
same,max response,NIH3T3,0.24% (inactive)
C=C1C[C@]23C[C@H]1CC[C@H]2[C@]1(C)CCC[C@@](C)(C(=O)O)[C@H]1[C@@H]3C(=O)O,max response,HEK293,-6% (inactive)
same,max response,HaCat,-5.4% (inactive)
same,max response,KB-3-1,0.882% (inactive)
same,max response,NIH3T3,2.88% (inactive)
O=C(/C=C/c1cccc(S(=O)(=O)Nc2ccccc2)c1)NO,Potency,HEK293,3.99 µM (active)
same,Potency,HaCat,5.02 µM (active)
same,Potency,KB-3-1,2820 nM (active)
same,Potency,NIH3T3,7.96 µM (active)
COC(=O)c1ccccc1O[C@@H]1O[C@H](CO)[C@@H](O)[C@H](O)[C@H]1O[C@@H]1O[C@@H](C)[C@H](O)[C@@H](O)[C@H]1O,max response,HEK293,3.36% (inactive)
same,max response,HaCat,-1.51% (inactive)
same,max response,KB-3-1,3.4% (inactive)
same,max response,NIH3T3,0.854% (inactive)
CC(=O)OC[C@]12[C@H](OC(C)=O)C(=O)[C@@H]3[C@@H](OC(C)=O)[C@@]14O[C@@]3(C)COC(=O)c1cccnc1[C@@H](C)[C@H](C)C(=O)O[C@@H]([C@H](O)[C@@H]2OC(C)=O)[C@]4(C)O,max response,HEK293,-0.596% (inactive)
same,max response,HaCat,-0.606% (inactive)
same,max response,KB-3-1,-8.82% (inactive)
same,max response,NIH3T3,-21% (inactive)
C=C1CCC2C(C)(C(=O)O)CCCC2(C)C1CC/C(=C\CO)CO (stereo not given),max response,HEK293,2.54% (inactive)
same,max response,HaCat,-8.15% (inactive)
same,max response,KB-3-1,8.33% (inactive)
same,max response,NIH3T3,3.98% (inactive)
C=CC(=O)Nc1cc(Nc2nccc(-c3c[nH]c4ccccc34)n2)c(OC)cc1N(C)CCN(C)C,Potency,HEK293,5.17 µM (active)
same,Potency,HaCat,0.0366 µM (active)
same,Potency,KB-3-1,8200 nM (active)
same,Potency,NIH3T3,14.6 µM (active)
Cc1c(F)cc(C(=O)NC2CC2)cc1-c1c(F)cn2c(C(C)(C)C)nnc2c1F,max response,HEK293,-22.1% (inactive)
same,max response,HaCat,-0.453% (inactive)
same,max response,KB-3-1,-2.87% (inactive)
same,max response,NIH3T3,-8.04% (inactive)
C=C1CCC[C@]2(C)CC[C@@H](C(=C)C(=O)O)[C@H](O)[C@@H]12,max response,HEK293,-1.48% (inactive)
same,outcome,HaCat,inactive
same,max response,KB-3-1,1.72% (inactive)
same,max response,NIH3T3,-0.289% (inactive)
C=C[C@H]1[C@H](O[C@@H]2O[C@H](CO)[C@@H](O)[C@H](O)[C@H]2O)OC=C(C(=O)OC)[C@H]1CCOC(=O)c1cc(O)c(O)c(O)c1,max response,HEK293,0.889% (inactive)
same,max response,HaCat,4.92% (inactive)
same,outcome,KB-3-1,inactive
same,max response,NIH3T3,-1.02% (inactive)
